Source: PubChem BioAssay (NCI)
The panel holds about 83,000 compounds, 20% with a hit somewhere; the sample as a whole holds those more often.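 Testing used 96-well plates and a 48-hour single-concentration exposure. Example: -40 means 40% of the starting cells died.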 Activity calls are given as the source filed them. How the source made its calls: active means growth percent below 10; inactive means the rest.

What was measured:
Assay in all cases: NCI-60 one-dose screen, 48 h (100 = growth as untreated, 0 = no growth, -100 = all killed)
Settings in all cases: 10 µM unless noted
[1] = test system: HCT-15 colon
[2] = test system: HT29 colon
[3] = test system: SNB-75 CNS
[4] = test system: SNB-19 CNS
[5] = test system: U251 CNS
[6] = test system: PC-3 prostate
[7] = test system: SK-MEL-5 melanoma
[8] = test system: LOX IMVI melanoma
[9] = test system: SK-MEL-28 melanoma
[10] = test system: SK-MEL-2 melanoma
[11] = test system: EKVX NSCLC
[12] = test system: SN12C renal
[13] = test system: UO-31 renal
[14] = test system: TK-10 renal
[15] = test system: ACHN renal
[16] = test system: CAKI-1 renal
[17] = test system: A498 renal
[18] = test system: CCRF-CEM leukemia
[19] = test system: MOLT-4 leukemia
[20] = test system: UACC-62 melanoma

Measured: growth

CCc1ccccc1-c1nc(CN[C@@H]2C[C@@H]3C[C@H]([C@H]2C)C3(C)C)c(C)o1
active: [1] -71.2% | [2] -73.8% | [3] -68.1% | [4] -81.7% | [5] -61.9% | [6] -54.3% | [7] -94.3% | [8] -94.4% | [9] -80.3% | [10] -83.6% | [11] -81.8% | [12] -79.3% | [13] -87.8% | [14] -88.9% | [15] -97.9% | [16] -95% | [17] -90.9% | [18] 3.82% | [19] -28.2%

Cn1ncc2c(N)nc(Oc3ccccc3-c3ccccc3)nc21
active: [3] 8.98% | [7] 0.935% | [10] -4.9% | [19] 8.1%
inactive: [1] 10.7% | [2] 14.9% | [4] 33.8% | [5] 32.6% | [6] 58.5% | [20] 26.3% | [9] 53.7% | [11] 41.6% | [12] 43.3% | [13] 48.1% | [14] 65.1% | [15] 51.6% | [16] 29% | [17] 105% | [18] 25.5%

C=CCn1c(O)c(N=Nc2nc(-c3cc4ccccc4oc3=O)cs2)c2ccccc21
active: [3] -25%
inactive: [1] 98.4% | [2] 17.2% | [4] 38.7% | [5] 13.3% | [6] 56.4% | [7] 33.3% | [8] 70.1% | [9] 49.8% | [10] 64.4% | [11] 55.7% | [12] 90.7% | [13] 101% | [14] 90.9% | [15] 78.4% | [16] 94.3% | [17] 137% | [18] 35.8% | [19] 98.3%

Cc1ccc(NC(=O)N/N=C/c2c[nH]c3ccccc23)c(C)c1
active: [1] 9.06% | [2] -35.4% | [5] 9.2% | [7] 5.42% | [8] -19% | [19] 6.25%
inactive: [3] 14.5% | [4] 34.7% | [6] 27.8% | [9] 47.8% | [10] 20.5% | [11] 34.7% | [12] 15.9% | [13] 26.6% | [14] 30.5% | [15] 22.8% | [16] 29.1% | [17] 55.7% | [18] 10%

O=C(Nc1ccc(Br)cc1)Nc1ccc(-c2ccc3c(c2)NC(=O)/C3=C\c2ccc[nH]2)cc1
inactive: [1] 42.8% | [2] 23.1% | [3] 59.2% | [4] 75.2% | [5] 39.5% | [6] 52.6% | [7] 33.1% | [8] 25.6% | [9] 57.5% | [10] 36.7% | [11] 42.3% | [12] 52.5% | [13] 20.6% | [14] 52.3% | [15] 30% | [16] 31.1% | [17] 105% | [18] 25.3% | [19] 35.6%

Nc1nn2c(-c3cc4cc(Br)ccc4oc3=O)ccnc2c1N=Nc1ccc(S(N)(=O)=O)cc1
inactive: [1] 103% | [2] 92.4% | [3] 116% | [4] 41.6% | [5] 28.1% | [6] 87.5% | [7] 63.7% | [8] 63.8% | [9] 80.7% | [10] 94.6% | [11] 91.9% | [12] 74% | [13] 76.6% | [14] 114% | [15] 95.7% | [16] 81% | [17] 149% | [18] 82.3% | [19] 89.9%

COc1cc(C2CC(c3ccc(F)cc3)=Nc3c(N)nc(N)nc3N2)ccc1Oc1nc(Nc2ccc(F)cc2)nc(N(C)C)n1 (stereo not drawn)
inactive: [1] 35.7% | [2] 22.1% | [3] 58.3% | [4] 65.1% | [5] 52.9% | [6] 27% | [8] 38.5% | [9] 84.2% | [10] 19.2% | [11] 56.4% | [12] 79.7% | [13] 48% | [14] 88.7% | [15] 51.4% | [16] 40.5% | [17] 74% | [18] 44.2%
active: [7] -94.3% | [19] 1.16%
